Source: PubChem BioAssay (EPA / NIEHS)
Active and inactive are the calls of the source. The calls were made as follows: active = hit-call score of the fitted dose curve at least 0.9, where 1 is the maximum; inactive = score below 0.9.

assay: ATG_NRF2_ARE_CIS: Attagene CIS-FACTORIAL HepG2 Assay for human Nuclear Factor Erythroid 2 Related Factor 2 (NFR2) response to Antioxidant Response Elements (ARE) (AID 2282992); conditions: HepG2 Attagene ARE/NRF2 reporter, transcription factor activity; actives raise or lower the signal
Procedure: ATG_CIS is a cell-based, multiplexed-readout assay that uses HepG2, a human liver cell line, with measurements taken at 24 hours after chemical dosing in a 24-well plate.ATG_NRF2_ARE_CIS is one of 52 assay component(s) measured or calculated from the ATG_CIS assay. It is designed to make measurements of mRNA induction, a form of inducible reporter, as detected with fluorescence intensity signals by Reverse transcription polymerase chain reaction (RT-PCR) and Capillary electrophoresis technology.Data from the assay component ATG_NRF2_ARE_CIS was analyzed into 1 assay endpoint. This assay endpoint, ATG_NRF2_ARE_CIS, was analyzed with bidirectional fitting relative to DMSO as the negative control and baseline of activity. Using a type of inducible reporter, measures of mRNA for gain or loss-of-signal activity can be used to understand the reporter gene at the transcription factor-level as they relate to the gene NFE2L2. Furthermore, this assay endpoint can be referred to as a primary readout, because this assay has produced multiple assay endpoints where this one serves a reporter gene function. To generalize the intended target to other relatable targets, this assay endpoint is annotated to the dna binding intended target family, where the subfamily is basic leucine zipper.
Human liver HepG2 cells are transiently transfected with multiple reporter transcription units (MRTUs) in 6-well plates using FuGene 6 reagent (Roche; 3 ml FuGene/1 mg DNA). The MRTU constructs are regulated by a cis-regulating element (promoter). […] A major difference between the CIS and TRANS system is that in CIS activities of endogenous TFs are measured, whereas the TRANS assay evaluates changes in activities of exogenous, chimeric NR-Gal4 proteins. […] At the end of 24 hour incubation, total RNA was isolated using TriZol reagent (Invitrogen). The isolated RNA is then reverse-transcribed using oligo(dT) primer and Mo-MLV reverse transcriptase (Invitrogen) with DNAse I (Ambion) treatment for 30 min. The one-tenth of the produced cDNA was amplified by PCR using Taq DNA polymerase (Invitrogen) and two reporter sequence-specific primers. The PCR products were fluorescently labeled by primer extension with 6-arboxyfluorescein (6-FAM) 5'-labeled reporter sequence-specific primer (2 min at 95 C, 20 s at 68 C and 10 min at 72 C) and these products were digested with 5U of HpaI (New England Biolabs) for 2h at 37 C. The fragments were purified using Qiaquick PCR columns (Qiagen), analyzed on an ABI 3130xL genetic analyzer (Applied Biosystems) with peak positions identified by using a set of X-rhodamine (ROX)-labeled MapMarker1000 molecular weight standards (BioVentures). The raw capillary electrophoresis data was processed using Attagraph software (Attagene).

Row | Compound | outcome | AC50
1 | O=C(O)CCCc1ccc(N(CCCl)CCCl)cc1 | inactive | –
2 | CC1(C)CC(=O)CC(C)(C)N1[O] | – | 19.8 µM (active)
3 | SCc1ccco1 | – | 71.2 µM (active)
4 | O=[N+]([O-])c1cc([N+](=O)[O-])c2ccccc2c1 | – | 3.1 µM (active)
5 | C=CC(=O)OCCO | – | 47.6 µM (active)
6 | N#CCCCCC#N | inactive | –
7 | COc1ccc(CO)cc1 | inactive | –
8 | CCCCNP(N)(N)=S | inactive | –
9 | Cc1ccc(N(SC(F)(Cl)Cl)S(=O)(=O)N(C)C)cc1 | – | 13.9 µM (active)
10 | [N-]=[N+]=CC(=O)OC[C@H](N)C(=O)O | inactive | –
11 | CCOP(=O)(OCC)OCC | inactive | –
12 | CN(C)C(=O)C(c1ccccc1)c1ccccc1 | inactive | –
13 | N#CCNCC#N | inactive | –
14 | CC(C)(O)C#N | inactive | –
15 | O=[N+]([O-])C=Cc1ccccc1 | inactive | –
16 | CC(C)(c1cc(Cl)c(O)c(Cl)c1)c1cc(Cl)c(O)c(Cl)c1 | inactive | –
17 | Cc1ccc(OP(=O)(Oc2ccc(C)cc2)Oc2ccc(C)cc2)cc1 (tested in a mixture with another compound) | inactive | –
18 | CCOC(=O)N(C)N=O | inactive | –
19 | CCN(CC)C(=S)S | – | 27.8 µM (active)
20 | CCOC(=O)C1OC1(C)c1ccccc1 (stereo not given) | inactive | –

Row | Compound | outcome | AC50
21 | O=C(O)C(Br)Br | – | 1.86 µM (active)
22 | CCC[N+](=O)[O-] | inactive | –
23 | CC=Cc1ccc2c(c1)OCO2 | inactive | –
24 | COC(=O)COc1ccc(Cl)cc1Cl | inactive | –
25 | CC1(C)[C@H](C(=O)O[C@H](C#N)c2cccc(Oc3ccccc3)c2)[C@@H]1C=C(Br)Br | inactive | –
26 | COC(C)(C)CCC[C@H](C)C/C=C/C(C)=C/C(=O)OC(C)C | – | 52.8 µM (active)
27 | CN1C[C@H](C(=O)N[C@]2(C)O[C@@]3(O)[C@@H]4CCCN4C(=O)[C@H](Cc4ccccc4)N3C2=O)C=C2c3cccc4[nH]cc(c34)C[C@H]21 | – | 27 µM (active)
28 | ClCC(Cl)Cl | inactive | –
29 | CNC(=O)Oc1cc(C)c(SC)c(C)c1 | inactive | –
30 | C[C@]12CCC(=O)C(O)=C1CC[C@@H]1[C@@H]2CC[C@]2(C)C(=O)CC[C@@H]12 | – | 13.8 µM (active)
31 | CC(=O)C=Cc1ccccc1 | – | 56.5 µM (active)
32 | CCC(C)c1cc(C(C)(C)C)cc(-n2nc3ccccc3n2)c1O (stereo not given) | inactive | –
33 | Cc1ccc(C)c2ccccc12 | inactive | –
34 | CC(C)C(=O)Cl | inactive | –
35 | O=C(CCN1CC1)OCC(CO)(COC(=O)CCN1CC1)COC(=O)CCN1CC1 | inactive | –
36 | CN1C(=O)CCS(=O)(=O)C1c1ccc(Cl)cc1 (stereo not given) | inactive | –
37 | S=c1[nH]c2ccccc2[nH]1 | inactive | –
38 | CC(C)C#N | inactive | –
39 | Oc1ccc(C2(c3ccc(O)cc3)c3ccccc3-c3ccccc32)cc1 | inactive | –
40 | CCC(C)(C)O | inactive | –
